Hits are enriched below; roughly 4% of the tested compounds scored in any of these assays.
EWS-Fli block: blocks EWS/Fli oncoprotein-driven transcription. A673 NR0B1-luciferase reporter, viability-normalised. inhibition, % at 12.6 µM. hit rate 0.67% among 350,000;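 active = mean inhibition of at least 50% after viability correction, with every replicate also passing that limit; inconclusive = mean reaches 50% but only one of two replicates passes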;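 also: firefly luciferase signal divided by Alamar Blue viability fluorescence both relative to DMSO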
MITF act: activators of MITF-driven TRPM1 promoter activity in SK-MEL-5 cells | hit rate 0.75% among 300,000 | AID 588334 | activation, % at 12.5 µM | SK-MEL-5 TRPM1-promoter luciferase, 24 h; % of positive control, neutral wells = 0;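 active = mean activation of at least 80% with every replicate also reaching 80%; inconclusive = mean reaches 80% but some replicate falls short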;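 also: 0% = neutral control wells and 100% = parthenolide positive control wells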
Wnt act: activators of Wnt/beta-catenin signaling; AID 743398; Wnt/beta-catenin reporter cell assay, activator, plate reader; activation, % at 9.35 µM; hit rate 1.2% among 300,000; in the data active = activation above about 30%, passing the limit was not always enough; inconclusive = no clear call, values can overlap the other calls;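 also: 0% = neutral control wells and 100% = positive control wells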
MITF TRPM1 inh: inhibitors of MITF-driven TRPM1 promoter in melanoma cells. SK-MEL-5 TRPM1 promoter luciferase, 24 h. inhibition, % at 12.5 µM. hit rate 0.83% among 330,000. AID 488899;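 active = mean inhibition across replicates of 60% or more, whatever share of single replicates reaches that level; inconclusive = some that reach 60%, reason not given; inactive = mean inhibition across replicates below 60%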
esBAF inh: inhibitors of esBAF chromatin remodeling in mouse ES cells | Bmi1-luciferase knock-in reporter, 24 h; 100% = twice the neutral-well signal | AID 602393 | reporter increase, % at 12.5 µM | hit rate 2% among 350,000; in the data active = activation above about 40%; inconclusive = no clear call, values can overlap the other calls;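 also: 0% = median of the plate's neutral control wells and 100% = double that signal; a rise in the Bmi1 reporter signal indicates esBAF inhibition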
PAX8 inh HTS: lowers PAX8-driven luciferase in RMG-I cells. RMG-I TPO-luciferase reporter, SteadyGlo, 24 h. inhibition, % at 12.6 µM. hit rate 1.2% among 360,000;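 active = mean replicate inhibition at least 60% with every replicate also reaching 60%; inconclusive = only one of the two criteria is met; inactive = mean below 60% and not all replicates reaching 60%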;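 also: luciferase light reporting Pax8 driven TPO promoter activity; plate controls were median of neutral control wells for no effect and mitoxantrone controls for full effect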
Numbers without * were called inactive; u = inconclusive; x = no result given.

SMILES	EWS-Fli block	MITF act	Wnt act	MITF TRPM1 inh	esBAF inh	PAX8 inh HTS
COC(=O)c1ccc2c(c1)C(NC(C)=O)CCc1cc(OC)c(OC)c(OC)c1-2 (stereo unspecified)	46	x	-22	35	x	85*
C[C@@H](NC(=O)C[C@H]1C[C@H]2c3cc(NC(=O)Nc4ccccc4F)ccc3O[C@H]2[C@H](CO)O1)c1ccccc1	9	x	x	x	-6	13
COCC(=O)N1[C@H](CO)[C@H]2c3ccccc3N(C(=O)c3cccc(OC)c3)C[C@H]21	-1	x	x	x	-2	-2
CCC(=O)N(C)C[C@H]1Oc2ncc(Br)cc2C(=O)N([C@@H](C)CO)C[C@H]1C	1	x	x	x	-1	x
CC(Oc1ccccc1)C(=O)Nc1nc(-c2ccncc2)cs1 (stereo unspecified)	5	12	-5	-12	-5	-5
CCCOC(=O)c1cc(-c2ccc(C=O)o2)ccc1Cl	-2	23	2	-21	x	-9
O=C(c1ccccn1)N1CC[C@@H]2[C@H](CO)Nc3ccc(-c4ccc(F)cc4)cc3[C@@H]21	2	x	x	x	x	x
COc1ccc(/C=C/c2ccc3ccccc3[n+]2C)cc1OC	x	20	x	-24	55*	x
Clc1ccccc1-c1nc(-c2cccnc2)no1	x	3	x	-1	24	x
Cc1[nH]n(-c2ccccc2)c(=O)c1N=Nc1ccccc1	-86	24	-2	-44	x	-134
O=C(/C=C/c1ccc(Cl)cc1Cl)N1CCc2ccccc21	x	65	48*	-62	x	-233
O=C(C[C@@H]1C=C[C@@H](NC(=O)CN2CCOCC2)[C@H](CO)O1)NC1CCC1	-3	x	x	x	5	10
C[C@@H]1CCCCO[C@@H](CN(C)C)[C@H](C)CN([C@H](C)CO)C(=O)c2cc(NS(=O)(=O)c3ccc(Cl)cc3)ccc2O1	29	x	x	x	-1	-6
Cc1ccsc1/C=C1\CCc2ccccc2C1=O	x	x	x	4	-34	-83
COc1ccc(NC(=O)CCC(=O)Nc2ccc3nc(N4CCOCC4)cc(C)c3c2)c(OC)c1	-66	60	3	-60	42*	-40
COc1ccc(CNC(=S)Nc2ccccc2F)cc1	-4	-6	-1	6	10	-15
COc1cccc(S(=O)(=O)Nc2ccc3c(c2)OC[C@@H](C)NC[C@H](C)[C@H](OC)CN(C)C3=O)c1	-4	x	x	x	1	x
CC1CCCC(NC(=O)COC(=O)c2cc3ccccc3oc2=O)C1C (stereo unspecified)	-62	65	18	-59	68*	-144
COc1ncnc2c1ncn2CCCNCCCN1CCCC1=O	2	x	0	x	-3	72*
Clc1ccc(Cn2nnc(-c3ccccc3)n2)cc1	x	72	-2	-53	47*	x
O=C(Nc1cccc(O)c1)c1cc(-c2ccco2)on1	x	75	x	-68	73*	x
O=C(Nc1cnc2ccccc2c1)N1CCCCC1	x	94*	x	-91	x	x
CC1CCCN(C(=O)c2ccc(-c3ccccc3Cl)o2)C1 (stereo unspecified)	-78	140*	34*	-140	77*	-228
COc1cc2c(cc1NC(=O)C1CCCO1)oc1ccccc12 (stereo unspecified)	x	33	-4	-30	57*	x
COc1c(O[C@@H]2O[C@H](CO)[C@@H](O)[C@H](O)[C@H]2O)cc2c(c1OC)-c1ccc(SC)c(=O)cc1C(NC(C)=O)CC2 (stereo partly specified)	6	8	1	-6	3	-3
SMILES	EWS-Fli block	MITF act	Wnt act	MITF TRPM1 inh	esBAF inh	PAX8 inh HTS
CCN(CC)CCNC1=NCCn2c1cc1cc(OC)ccc12	x	8	-11	-8	-2	-3
Cn1c(-c2ccccc2)c(C(=O)CCl)c2ccccc21	-10	-92	6	92*	x	44
O=C(Nc1nc2ccc(C(=O)N3CCCCC3)cc2s1)C1CCCCC1	54*	0	-1	1	x	-26
COc1ccc(C(=S)Nc2ccc(N(C)C)cc2)cc1	x	67	68*	-63	12	-195
Cc1ccc(C)c(S(=O)(=O)N2CCN(Cc3ccc(O)c4ncccc34)CC2)c1	23	-74	-6	74*	x	73*
CCOCCCNC(=O)c1ccc(Br)cc1	x	7	15	-8	23	-46
O=C(NCc1ccccc1)c1cccc(COc2cc(Cl)ccc2Cl)c1	-32	70	11	-70	71*	-157
Cc1nnc(SCc2ccc(F)cc2)s1	x	51	x	-49	53*	x
CN1c2ccsc2/C(=N/Nc2ccc(F)cc2)CS1(=O)=O	-48	16	12	-13	64*	-50

Compound activity: PubChem BioAssay, Broad Institute
